DSG3 Ab inh: inhibitors of pemphigus antibody binding to DSG3, primary screen, biochemical, bead-based, flow cytometry, scFv-GFP. 0.48% of 310,000 active. DSG3-coupled beads, scFv-anti-DSG3-GFP binding; active compounds read low. Desmoglein-3 (Homo sapiens), P32926. AID 588358, 2011. binding (percent of control), % at 10 µM;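 active = binding more than 3 SD below its plate's average and above zero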;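 also: hits lower antibody fragment binding to DSG3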
Target sequence (P32926 whole entry, looked up, the tested form may be a part): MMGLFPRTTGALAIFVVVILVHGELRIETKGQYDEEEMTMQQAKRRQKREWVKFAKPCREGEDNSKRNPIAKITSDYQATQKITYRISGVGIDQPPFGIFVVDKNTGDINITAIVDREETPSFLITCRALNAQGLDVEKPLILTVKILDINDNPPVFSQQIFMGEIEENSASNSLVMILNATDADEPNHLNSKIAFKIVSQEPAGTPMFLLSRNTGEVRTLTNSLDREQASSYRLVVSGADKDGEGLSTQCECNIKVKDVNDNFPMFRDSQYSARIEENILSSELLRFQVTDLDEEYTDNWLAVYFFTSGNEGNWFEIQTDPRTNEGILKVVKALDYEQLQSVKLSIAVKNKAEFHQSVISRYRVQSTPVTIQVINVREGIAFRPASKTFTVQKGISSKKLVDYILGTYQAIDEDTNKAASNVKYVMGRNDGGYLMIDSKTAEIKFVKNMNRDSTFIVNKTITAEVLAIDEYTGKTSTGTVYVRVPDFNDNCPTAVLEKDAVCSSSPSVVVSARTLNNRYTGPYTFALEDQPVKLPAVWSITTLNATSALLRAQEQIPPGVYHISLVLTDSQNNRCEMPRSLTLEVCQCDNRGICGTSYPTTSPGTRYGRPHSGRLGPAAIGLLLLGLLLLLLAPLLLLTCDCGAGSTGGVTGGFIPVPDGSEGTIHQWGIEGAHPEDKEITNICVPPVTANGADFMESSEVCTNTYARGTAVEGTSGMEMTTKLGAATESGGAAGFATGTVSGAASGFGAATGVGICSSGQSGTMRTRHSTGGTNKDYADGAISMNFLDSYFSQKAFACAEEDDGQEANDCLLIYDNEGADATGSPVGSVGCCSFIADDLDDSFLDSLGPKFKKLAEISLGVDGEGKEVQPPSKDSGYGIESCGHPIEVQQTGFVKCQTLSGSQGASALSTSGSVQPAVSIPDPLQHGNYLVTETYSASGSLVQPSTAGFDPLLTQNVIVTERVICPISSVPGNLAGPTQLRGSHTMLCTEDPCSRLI
MsrA inh: bovine MsrA enzyme inhibitors, primary screen, biochemical, absorbance, HTS | AID 651718, 2012 | 0.75% of 360,000 active | purified bovine MsrA, absorbance read-out | Methionine sulfoxide reductase A (Bos taurus) | inhibition, % at 15.5 µM; in the data active = inhibition above about 4.5%
rCAG binder: binders of r(CAG) RNA repeats, primary screen, biochemical, fluorescence. inhibition, % at 3 µM. AID 651821, 2012. 1.3% of 370,000 active. r(CAG) RNA repeat, TO-PRO-1 dye displacement fluorescence;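 active = inhibition above the plate cutoff, the mean of all test compounds on that plate plus 3 SD, cut at about 35% in these data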;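 also: higher means more dye released from RNA so lower well fluorescence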
NadD block: inhibitors of S. aureus NadD, primary screen, biochemical, colorimetric, uHTS; 0.78% of 360,000 active; inhibition, % at 20 µM; Nicotinate-nucleotide adenylyltransferase NadD (Staphylococcus aureus N315); purified NadD enzyme, colorimetric absorbance read-out; AID 602399, 2012; in the data active = inhibition above about 26%
DAGLB inhibitor: DAGLB lipase inhibitors, primary screen, biochemical, fluorescence, HTS; Diacylglycerol lipase-beta (Homo sapiens), Q8NCG7; HEK293T DAGLB membrane lysate, EnzChek fluorogenic substrate; inhibition, % at 5.17 µM; 0.059% of 340,000 active; AID 504411, 2011; in the data active = inhibition above about 34%
MsrA act: bovine MsrA enzyme activators, primary screen, biochemical, absorbance, HTS. activation, % at 10.6 µM. purified bovine MsrA, absorbance read-out. 0.3% of 360,000 active; in the data active = activation above about 7.5%
MsrA activ conf: bovine MsrA activators, retest, confirmation, biochemical, absorbance, HTS; shares compounds with MsrA act; purified bovine MsrA, absorbance read-out; activation, % at 10.6 µM; 12% of 1,000 active; AID 602270, 2012; in the data active = activation above about 4%;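 also: enzyme coupled to thioredoxin and thioredoxin reductase with NADPH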
Numbers stand for hits; n = inactive; x = not tested or not shown. The list is not random: actives were taken first. Their share in the collection is about 3.2%.

SMILES	DSG3 Ab inh	MsrA inh	rCAG binder	NadD block	DAGLB inhibitor	MsrA act	MsrA activ conf
O=C(Nc1nnc([C@H]2C[C@H](O)[C@@H](CO)O2)s1)Nc1ccc(F)cc1F	x	n	n	n	x	7.8	n
CCOC(=O)c1ccc(Nc2ccc(C(C)=O)cc2)cc1	x	n	n	n	x	n	x
COC(=O)[C@]12C[C@H](CC(=O)NCc3ccccc3)C(=O)N(Cc3cccc4ccccc34)C1=C[C@H](C1CCCC1)O[C@@H]2C	x	x	n	x	x	x	x
Cc1oc(CC(C)C)cc1C(=O)Nc1cccc2ccccc12	x	n	n	n	n	7.8	n
COc1ccc(OCC2CN(C3CCCC3)S(=O)(=O)CCO2)cc1 (stereo not drawn)	x	n	n	x	x	x	x
Cc1ccccc1N=C1NC(=O)/C(=C/c2cccn2C)S1	n	n	n	n	n	8.1	n
C=CCc1ccccc1OCC(O)CN1CCN(c2ccc(C)cc2)CC1 (stereo not drawn)	n	n	n	n	n	9.3	n
O=c1cc(Cc2ccccc2)[nH]c(=S)[nH]1	n	n	n	n	n	n	x
CC1(C(=O)NS(=O)(=O)c2ccc(F)cc2F)CCN1C(=O)Cc1ccccc1Cl (stereo not drawn)	x	n	n	n	x	n	x
CC1(C)CC(=O)C(C(N)=NC(=O)c2ccc([N+](=O)[O-])cc2)=C(O)C1	n	n	n	n	n	17	n
Cc1cccc(C)c1-n1nnnc1-c1nc2cc(Br)ccc2[nH]c1=O	x	n	n	n	x	8.0	n
CCN1CCN(C(=O)Nc2ccc(Cc3ccc(NC(=O)N4CCN(CC)CC4)cc3)cc2)CC1	n	n	n	n	n	8.2	n
COC(=O)[C@@]1(Sc2ccc(C)cc2)CC(=O)N(C(=O)/C=C/c2ccccc2)[C@@H]1c1ccccc1	x	n	n	n	x	n	x
COCCCn1c(C(=O)Nc2ccc3c(c2)OCO3)cc2c(=O)n3cccc(C)c3nc21	n	n	n	n	n	n	x
NS(=O)(=O)c1ccc(NC(=S)N2CCN(Cc3ccc(Cl)c(Cl)c3)CC2)cc1	x	n	n	n	x	n	x
Oc1ccccc1C=Nc1cccc2ccccc12	n	n	n	n	n	n	x
Cc1ccc2nc(-c3ccc(F)cc3)c(Cc3cccc(Cl)c3)n2c1	x	n	n	n	x	n	x
CCCOc1ccc(/C=C/c2[nH]c(=O)[nH]c(=O)c2[N+](=O)[O-])cc1OCC	n	n	n	n	n	n	x
Cc1ccc(NC(=O)CN(C)C(=O)c2cccc(S(=O)(=O)N3CCc4ccccc4C3)c2)cc1	n	n	n	n	n	10	n
c1ccc(-n2c(SCc3cccc4ccccc34)nnc2-c2ccccn2)cc1	x	x	n	x	x	x	x
CN1CCN(C(c2ccccn2)c2cc(Cl)c3cccnc3c2O)CC1 (stereo not drawn)	n	n	n	n	n	18	n
COC(=O)[C@H](NC(=O)c1cc(-c2ccccc2)nc2ccccc12)c1ccccc1	n	n	n	n	n	9.4	n
O=C(C1CC1)C1(C(=O)N2CCOCC2)CC(c2ccccn2)=NO1 (stereo not drawn)	x	x	n	x	x	x	x
COc1ccc(CN2C(=O)CN(S(C)(=O)=O)CC2(C)C(=O)Nc2c(C)cccc2C)cc1 (stereo not drawn)	x	n	n	x	x	x	x
Cc1ccc(C)c2nc3sc(C(=O)N4CCOCC4)c(N)c3cc12	n	n	n	n	n	8.8	4.9
SMILES	DSG3 Ab inh	MsrA inh	rCAG binder	NadD block	DAGLB inhibitor	MsrA act	MsrA activ conf
CC1(C)Cc2c(c(=S)nc(-c3ccccc3)n2CCOCCO)CO1	n	n	n	n	n	n	x
C=CCC(CC)C(=O)NC(=O)N1CCCc2ccccc21 (stereo not drawn)	n	n	n	n	n	12	n
CC(C)CC1NC(=O)N(CC(=O)Nc2ccc3c(c2)OCCO3)C1=O (stereo not drawn)	n	n	n	n	n	13	n
COc1ccc(S(=O)(=O)Nc2cc(C)c(O)c(S(=O)(=O)c3ccccc3)c2)cc1	x	n	n	n	n	9.3	n
CC(C)OC(=O)c1sc2nc(-c3ccccc3)ccc2c1N	n	n	n	n	n	8.8	n
C/C(=N\NC(=O)c1nc2ccccn2c1C)c1cc2ccccc2o1	n	n	n	n	n	n	x
COc1cccc(Cn2cc(COC(=O)NCCc3ccccc3)nn2)c1	x	x	n	x	x	x	x
CCCCOCCCNC(=O)C[C@H]1C(=O)N(Cc2ccc(OC)cc2)C2=CCCCC[C@@]21C(=O)OC	x	x	n	x	x	x	x
COc1ccc(CN(C)C(=O)C2CCCN(c3nc4ccccc4o3)C2)cc1 (stereo not drawn)	x	x	n	x	x	x	x
CCCCOC(=O)CCn1c(=S)oc2ccccc21	n	n	n	n	n	21	n
COc1cccc(NC(=O)C(C)OC(=O)c2n[nH]c3ccccc23)c1 (stereo not drawn)	n	n	n	n	n	16.1	n
CC1(C)CC(=O)C(C(N)=NC(=O)c2ccccc2)=C(O)C1	n	n	n	n	n	n	x
O=C1NC[C@H](CCCCN2C[C@H](Cc3ccc(O)cc3)N(CCC3CCCCC3)C(=O)C2=O)N(CCc2ccc(O)cc2)C1=O	x	n	n	n	x	n	x
O=C(COCc1ccccc1)N1CC[C@H]2[C@H](CCCN2Cc2ccccc2)C1	x	x	n	x	x	x	x
CN(CCN1CCc2ccccc2C1)Cc1nc(Cc2ccccc2F)no1	n	n	n	n	n	15.3	n
COC(=O)[C@H](CC(C)C)N(CCCc1cn(CC2CCCCC2)nn1)S(=O)(=O)c1ccccc1Br	x	x	n	x	x	x	x
Cc1ccc(S(=O)(=O)N2[C@@H](c3ccc(F)cc3)C(C(=O)O)=CC[C@H]2c2cccc(C)c2)cc1	n	n	n	n	n	n	x
CC(C)(C)c1ccc(C(=O)N2CCN(c3nc4ccccc4o3)CC2)cc1	n	n	n	n	n	n	x
COC(=O)[C@]12C[C@H](CC(=O)NCc3ccc(C)o3)C(=O)N(CCc3ccc(OC)c(OC)c3)C1=C[C@H](COCc1ccccc1)O[C@@H]2C	x	x	n	x	x	x	x
NC1=C(Cl)C(=O)c2ccccc2C1=O	x	n	n	n	n	18	12
O=C(COc1ccccc1Cl)c1ccc2c(c1)CCCC2	n	n	n	n	n	8.3	n
Cc1cccc(NC(=O)C2(C)CC3c4ccccc4C2c2ccccc23)c1 (stereo not drawn)	n	n	n	n	n	8.9	n
COc1ccc(N2CC(C(=O)Nc3ccc(N4CCOCC4)cc3)CC2=O)cc1 (stereo not drawn)	n	n	n	n	n	n	x
COc1ccc2ccc(OC)c(/C=N/NC(=O)c3cc4ccccc4o3)c2c1	n	n	n	n	n	n	x
CCOC(=O)c1csc(-c2snnc2C)n1	n	n	n	n	n	8.0	n
O=C(Nc1ccc(C(F)(F)F)cc1)OC1CC2CC1[C@H]1CCCCN1C2 (stereo partly drawn)	x	x	n	x	x	x	x
